Results as given in PubChem BioAssay AID624151 (Broad Institute, 2012).
Among all 28,000 compounds or so, about 410 (1.5%) were called active. The sample as a whole holds a higher share of actives than the screen did. Values without a mark were called inactive. No stated cut-off is given here; in the data, active means activation above about 52%; inconclusive means no clear call, values can overlap the other calls; inactive means below that.

assay: mutant p53 pathway re-activators, primary screen, cell-based, SW480, luciferase, single point, HTS (AID 624151); settings: SW480 PUMA-promoter luciferase, p53 mutant reactivation; at 9.98 µM; hits give high values

| SMILES | activation |
| --- | --- |
| CCOc1ccc(OCC(=O)Nc2cc(C)c(Cl)cc2OC)cc1 | 8.21% |
| COc1cc(Cl)c(C)cc1NC(=O)CN(C)S(=O)(=O)c1ccc2ccccc2c1 | 14.5% |
| COCC#Cc1ccc2c(c1)O[C@@H](CN(C)Cc1ccccn1)[C@@H](C)CN([C@@H](C)CO)S2(=O)=O | 5.92% |
| CCc1ccccc1NC(=O)COc1cc(O)c2c(=O)cc(-c3ccccc3)oc2c1 | -9.5% |
| CCCNC(=O)N(C)C[C@H]1Oc2cc(C#CC(C)(C)O)ccc2S(=O)(=O)N([C@H](C)CO)C[C@@H]1C | 14.1% |
| C[C@@H]1CN([C@@H](C)CO)S(=O)(=O)c2ccc(C#CC3(O)CCCC3)cc2O[C@H]1CN(C)C(=O)c1ccncc1 | 7.47% |
| Cc1ccc2nc(-c3ccc(Cl)c(NC(=O)COc4ccc(Br)cc4)c3)oc2c1 | 91.4% (active) |
| C[C@@H]1CN([C@H](C)CO)C(=O)c2cc(-c3ccc(C#N)cc3)cnc2O[C@@H]1CN(C)CC1CC1 | -0.916% |
| COc1ccccc1-c1cnc2c(c1)C(=O)N([C@H](C)CO)C[C@H](C)[C@@H](CN(C)CC1CCOCC1)O2 | 5.27% |
| O=C(CSc1nnc(-c2ccco2)n1-c1ccccc1)Nc1ccc(F)cc1 | 7.08% |
| Cc1cc(C)n2nc(SCC(=O)Nc3ccccc3[N+](=O)[O-])nc2n1 | -13.8% |
| N#Cc1c(NC(=O)CCn2cnc3ccccc3c2=O)sc2c1CCCC2 | 4.75% |
| C[C@@H]1CN([C@H](C)CO)C(=O)c2c(c3ccccc3n2C)-c2ccccc2CO[C@@H]1CN(C)C(=O)Nc1ccccc1 | 10.9% |
| CCn1cc(CNC(=S)Nc2cc(OC)ccc2OC)cn1 | -10.5% |
| COC(=O)c1cc(OC)c(OC)cc1NC(=O)COc1ccccc1Cl | 10.4% |
| COc1ccc(NC(=O)CSc2nnnn2C)cc1Cl | 47.7% |
| COc1ccccc1-n1c(N)cc(=O)nc1SCC(=O)Nc1ccc(Br)cc1 | 3.88% |
| Cc1sc2ncnc(SCC(=O)Nc3ccccc3)c2c1-c1ccccc1 | -11.3% |
| CN(CC(=O)Nc1ccccc1C#N)S(=O)(=O)c1ccc2ccccc2c1 | 0.461% |
| Cc1ccc2c(c1)CCCN2S(=O)(=O)c1cc(OCC(N)=O)c(C)cc1Cl | -21.2% |
| CCCNC(=O)C[C@H]1C[C@@H]2c3cc(NS(=O)(=O)c4cccc(OC)c4)ccc3O[C@@H]2[C@@H](CO)O1 | 9.83% |
| CC(C)Cc1nc(SCC(=O)Nc2ccc3ccccc3c2)n[nH]1 | 9.32% |

| SMILES | activation |
| --- | --- |
| C[C@H]1CN([C@@H](C)CO)C(=O)c2cc(-c3cccc(C(=O)N(C)C)c3)cnc2O[C@H]1CN(C)S(=O)(=O)c1ccccc1 | 10.1% |
| Cc1ccc(OCC(=O)Nc2cc(-c3nc4cc(C)c(C)cc4o3)ccc2C)cc1 | 39.9% |
| CCc1ccccc1NC(=O)Cn1cnc2scc(-c3ccc(OC)cc3)c2c1=O | -10.3% |
| C[C@@H]1CN([C@@H](C)CO)C(=O)c2c(c3ccccc3n2C)-c2ccccc2CO[C@@H]1CN(C)S(=O)(=O)CC(F)(F)F | 6.74% |
| C[C@@H]1CN([C@@H](C)CO)C(=O)c2cc(C#CC(C)(C)O)cnc2O[C@H]1CN(C)Cc1cccc(F)c1 | -7.7% |
| O=C(CSc1nnc(-c2ccc(Br)cc2)o1)Nc1ccc2ccccc2c1 | -20.7% |
| Cc1cc2nc(-c3ccc(NC(=O)COc4ccccc4[N+](=O)[O-])cc3)oc2cc1C | 68.1% (active) |
| COc1ccccc1CCNC(=O)c1cnccn1 | 18.5% |
| CCCN(Cc1cc2cccc(C)c2[nH]c1=O)S(C)(=O)=O | -2.56% |
| CCOc1ccc(Cl)cc1S(=O)(=O)NC1CC(C)(C)NC(C)(C)C1 | 2.34% |
| CC(C)(C)c1ccc(OCC(=O)Nc2cccc(NC(=O)c3ccccc3)c2)cc1 | 39.6% |
| Cc1ccn2c(NC(=O)C(C)(C)Oc3ccc(Cl)cc3)c(-c3ccc(F)cc3)nc2c1 | -19% |
| Cc1ccc(S(=O)(=O)N(C)C[C@@H]2Oc3c(NC(=O)C4CC4)cccc3C(=O)N([C@H](C)CO)C[C@@H]2C)cc1 | -8.13% |
| CN(c1ccc(C(=O)NCc2ccccn2)cc1)S(C)(=O)=O | 5.75% |
| O=C(CSc1nnc(-c2ccncc2)n1-c1ccc(Cl)cc1)Nc1ccc(C(=O)O)cc1 | 7.38% |
| COc1ccc(NC(=O)C(=O)NCC(=O)Nc2cccc(C(F)(F)F)c2)cc1 | 3.32% |
| C[C@@H]1CCCCO[C@@H](CN(C)S(=O)(=O)c2cn(C)cn2)[C@@H](C)CN([C@@H](C)CO)C(=O)c2cc(NC(=O)NC3CCCCC3)ccc2O1 | 16% |
| N#Cc1cc2c(nc1SCC(=O)Nc1ccccc1C(F)(F)F)CCCCC2 | 25.5% |
| COc1ccc(NC(=O)N(C)C[C@H]2Oc3cc(-c4ccncc4)ccc3S(=O)(=O)N([C@H](C)CO)C[C@H]2C)cc1 | -12.4% |
| Cc1cccc(N(CC(=O)Nc2cccc([N+](=O)[O-])c2)S(C)(=O)=O)c1C | -1.11% |
| C/C=C/c1cnc2c(c1)C(=O)N([C@H](C)CO)C[C@H](C)[C@@H](CN(C)C(=O)c1cccc(F)c1)O2 | 0.956% |
| C/C=C/c1ccc2c(c1)O[C@H](CN(C)C(=O)Cc1cccnc1)[C@@H](C)CN([C@H](C)CO)S2(=O)=O | -5.22% |

| SMILES | activation |
| --- | --- |
| Cc1ccc(C(=O)O)cc1S(=O)(=O)NCCCO | -7.19% |
| COCCNC(=O)C[C@@H]1C[C@@H]2c3cc(NC(=O)Nc4ccc(C(F)(F)F)cc4)ccc3O[C@@H]2[C@@H](CO)O1 | 11.3% |
| CCn1c(SCC(=O)Nc2cc(Cl)c(Cl)cc2Cl)nnc1-c1ccccc1Cl | -3.77% |
| CC(C)(C)c1ccc(OCC(=O)NCc2ccccn2)c(Br)c1 | 94.5% (active) |
| COc1ccc(NC(=O)C(C)N2c3cccc4cccc(c34)S2(=O)=O)c(OC)c1 (stereo unspecified) | -6.27% |
| COC(=O)Cc1c(C)nc2nc(COc3ccccc3)[nH]n2c1=O | 10.4% |
| COc1ccc(-c2nnc(SCC(=O)Nc3cccc(SC)c3)n2C)cc1 | -10.6% |
| COc1ccc(OC(C)C(=O)Nc2ccc(OC)c(OC)c2)cc1 (stereo unspecified) | 8.88% |
| COc1ccccc1NC(=O)N(C)C[C@@H]1Oc2ncc(Br)cc2C(=O)N([C@@H](C)CO)C[C@@H]1C | 3.31% |
| CCCNC(=O)N(C)C[C@@H]1Oc2ncc(-c3cccc(C#N)c3)cc2C(=O)N([C@@H](C)CO)C[C@@H]1C | 2.46% |
| C[C@@H]1CN([C@H](C)CO)C(=O)c2c(c3ccccc3n2C)-c2ccccc2CO[C@H]1CN(C)S(=O)(=O)c1ccccc1F | 1.72% |
| COc1ccc(C(=O)Nc2cc(C)ccc2NC(=O)COc2ccccc2)cc1 | 28% |
| C[C@@H]1CN([C@@H](C)CO)S(=O)(=O)c2ccc(-c3cccc(C#N)c3)cc2O[C@@H]1CN(C)Cc1cccc(F)c1 | -25.7% |
| CCOC(=O)c1c(NC(=O)C(C)Oc2ccc3c(C)cc(=O)oc3c2)sc2c1CCC2 (stereo unspecified) | 18.5% |
| O=C(C[C@H]1C[C@@H]2c3cc(NC(=O)c4ccc5c(c4)OCO5)ccc3O[C@@H]2[C@@H](CO)O1)NCCN1CCCCC1 | 13.6% |
| COc1ccc(NC(=O)COc2cc(C)c(Br)c(C)c2)c([N+](=O)[O-])c1 | -11.9% |
| COc1cc(NC(=O)COc2ccc(Br)cc2)ccc1NC(=O)c1ccccc1Cl | 20.3% |
| Cc1ccc2oc(C(=O)Nc3nnc(SCc4ccccc4)s3)c(C)c2c1 | 17.4% |
| Cc1cc(C)c(C)c(Oc2coc3cc(OCC(=O)Nc4ccccc4Cl)ccc3c2=O)c1 | -8.1% |
| COc1ccc(Cl)cc1NC(=O)CSc1nnc(-c2ccc(Cl)c(Cl)c2)n1C | 1.7% |
| C[C@@H]1CN([C@H](C)CO)S(=O)(=O)c2ccc(-c3cncnc3)cc2O[C@H]1CN(C)C(=O)Cc1ccccc1 | -1.41% |
| C/C=C/c1cnc2c(c1)C(=O)N([C@@H](C)CO)C[C@H](C)[C@@H](CN(C)C(=O)C1CC1)O2 | -5.73% |

| SMILES | activation |
| --- | --- |
| O=C(COc1ccc2c(=O)c(-c3ccccc3)coc2c1)Nc1ccc(F)cc1 | 5.8% |
| O=C(c1ccccc1Br)N1CCN(c2ccc([N+](=O)[O-])c(NCc3cccnc3)c2)CC1 | 1.31% |
| C[C@@H]1CCCCO[C@H](CN(C)S(C)(=O)=O)[C@@H](C)CN([C@H](C)CO)C(=O)c2cc(NS(=O)(=O)c3ccc(Cl)cc3)ccc2O1 | 2.27% |
| Cc1cc(C)c2oc(-c3cccc(NC(=O)COc4ccc(Br)cc4)c3C)nc2c1 | -29.6% |
| Cc1cc(C)c2oc(-c3ccc(C)c(NC(=O)COc4ccccc4C)c3)nc2c1 | -4.75% |
| COc1ccccc1NC(=O)C1=C(C)Nc2nnnn2C1c1ccccc1OCc1ccccc1 (stereo unspecified) | 11.3% |
| COc1ccc(OC)c(NC(=O)CSc2n[nH]c(-c3ccncc3)n2)c1 | -8.93% |
| C[C@@H]1CN([C@H](C)CO)C(=O)c2cc(C#Cc3cccnc3)cnc2O[C@@H]1CN(C)Cc1ccc(F)cc1 | 5.15% |
| Cn1nnc(NC(=O)COc2ccc(Cl)cc2Cl)n1 | 70.8% (active) |
| COc1cc(NC(=S)NCCN2CCOCC2)c(OC)cc1Cl | -5.79% |
| CCCC#Cc1cnc2c(c1)C(=O)N([C@H](C)CO)C[C@H](C)[C@H](CN(C)S(=O)(=O)c1cn(C)cn1)O2 | 5.56% |
| O=C(CN(C1CCCCC1)S(=O)(=O)c1ccc(Cl)cc1)Nc1ccccc1C(F)(F)F | 3.31% |
| Cc1ccc(NC(=O)COc2ccccc2C)c([N+](=O)[O-])c1 | 109% (active) |
| CS(=O)(=O)N(CC(=O)Nc1ccc(Br)cc1)c1cc(Cl)c(Cl)cc1Cl | -23.8% |
| COc1cc(NC(=O)COc2ccccc2Br)c(OC)cc1Cl | 132% (active) |
| C[C@@H]1CN([C@H](C)CO)C(=O)c2cc(C#CC3(O)CCCC3)cnc2O[C@H]1CN(C)C(=O)C1CCC1 | 15% |
| C[C@@H]1CN([C@H](C)CO)S(=O)(=O)c2ccc(C#C[C@@H](C)O)cc2O[C@H]1CN(C)C(=O)CC1CC1 | 0.298% |
| COc1cc(NC(=O)COc2ccc(Cl)cc2C)c(OC)cc1Cl | 105% (active) |
| CCn1c2ccccc2c2cc(NS(=O)(=O)c3ccccc3[N+](=O)[O-])ccc21 | -0.615% |
| CCc1ccccc1NC(=O)CSc1nnc(N)s1 | 10.1% |
